Compound activity as filed in PubChem BioAssay.
Only some compounds are listed: those with a hit (about 7.3% of all), similar ones and a draw of the others.
ELG1 genotoxic – qHTS screen for small molecules that induce genotoxicity in human embryonic kidney (HEK293T) cells expressing luciferase-tagged ELG1; HEK293T ELG1-luciferase reporter, luminescence, 16 h; 330,000 compounds, 1.3% hits; AID 504466, 2011; Potency, µM (highest dose often 46 µM), for inactives: at the highest dose activity change, positive = activation, usual class: activators; also: % of control where 0% means no effect; nearly all actives have a fitted effect of over 60% in size
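16 hr compound incubation (37 °C, 5% CO2) of HEK293T cells carrying luciferase-tagged ELG1; luciferase then measured by ONE-Glo luminescence after 30 min at RT.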
SMN2 splice enh – qHTS Assay for Enhancers of SMN2 Splice Variant Expression. HEK293 SMN2-luciferase splicing reporter, luminescence, 30-36 h. Potency, µM (series often up to 46.1 µM), inactives show at the top dose activity change, positive = activation, actives largely listed as activators. 210,000 compounds, 2.8% hits; also: % of control where 0% means no effect; nearly all actives have a fitted effect of over 55% in size
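HEK293 cells carry an SMN2 […]–luciferase reporter in which exon 7 inclusion puts luciferase in frame. Cells were plated 10-12 h before compound addition, then incubated 30-36 h at 37C. ONE-Glo luminescence was read; sodium butyrate at 4.5 mM final served as control.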
KinaseGlo FLuc – Counterscreen for Luciferase (Kinase-Glo TM) Inhibition; Kinase-Glo luciferase, ATP luminescence, 8 min; Potency, µM (top dose mostly 38.3 µM), for the others: top-dose activity change, negative = inhibition, most hits filed as inhibitors; AID 1379, 2008; 200,000 compounds, 0.28% hits; Luciferin 4-monooxygenase (Photuris pensylvanica), Q27757; also: % is scaled to controls: 0 for no effect and ±100 for the full control effect; nearly all actives have a fitted effect of over 60% in size
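Light output from Kinase-Glo luciferase with luciferin and 10 uM ATP in 50 mM imidazole pH 7.2, KCl, MgCl2, Tween 20, BSA; compound pin-delivered, 8-min ambient incubation, then luminescence read.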
Rab9 prom act – qHTS Assay for Rab9 Promoter Activators. Huh7 Rab9 promoter-luciferase reporter, luminescence, 24 h. Potency, µM (doses to about 9.22 µM), for inactives: at the top dose activation, negative = inhibition, actives largely listed as activators. 320,000 compounds, 2.8% hits. AID 485297, 2010; also: % of control where 0% means no effect; nearly all actives have a fitted effect of over 60% in size
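Luminescence read-out: Huh7 cells stably expressing Rab9-luciferase, treated 24 h with compound at 37 °C, then lysed with luciferase reagent for 10 min at ambient before reading.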
FLuc modulator – qHTS profiling assay for firefly luciferase inhibitor/activator using purifed enzyme and Km concentrations of substrates (counterscreen for miR-21 project); AID 588342, 2011; purified FLuc, Km substrates, luminescence inhibition; Potency, µM (top dose mostly 57.5 µM), inactives show at the top dose activity change, negative = inhibition, hits mostly inhibitors; 360,000 compounds, 6.9% hits; Luciferin 4-monooxygenase (Photinus pyralis), P08659;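 also: plate controls were vehicle for no effect and reference inhibitor for full effect; nearly all actives have a fitted effect of over 55% in size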
Target sequence (P08659 whole entry, looked up): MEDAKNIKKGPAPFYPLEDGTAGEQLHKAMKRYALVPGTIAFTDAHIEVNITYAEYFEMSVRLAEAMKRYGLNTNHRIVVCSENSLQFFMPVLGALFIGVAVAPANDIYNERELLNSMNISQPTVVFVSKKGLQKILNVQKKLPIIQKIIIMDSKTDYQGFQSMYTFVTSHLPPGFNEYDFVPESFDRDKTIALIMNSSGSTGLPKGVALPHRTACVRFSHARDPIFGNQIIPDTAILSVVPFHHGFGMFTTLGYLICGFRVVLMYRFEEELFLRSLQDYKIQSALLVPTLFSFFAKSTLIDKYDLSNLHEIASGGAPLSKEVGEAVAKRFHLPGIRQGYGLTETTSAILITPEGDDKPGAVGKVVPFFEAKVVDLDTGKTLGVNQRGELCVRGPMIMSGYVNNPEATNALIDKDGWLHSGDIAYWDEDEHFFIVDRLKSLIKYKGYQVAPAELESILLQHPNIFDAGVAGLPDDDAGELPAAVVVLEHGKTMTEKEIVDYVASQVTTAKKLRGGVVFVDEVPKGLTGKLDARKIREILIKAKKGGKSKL
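Biochemical qHTS of compounds, final roughly 60 µM downward over six points, against 10 nM purified firefly luciferase using Km concentrations of substrates (10 uM D-luciferin, 10 uM ATP) in Tris acetate pH 7.5 buffer; luminescence output.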
NPC1 prom act – qHTS Assay for NPC1 Promoter Activators; Huh7 NPC1 promoter luciferase reporter, 24 h; Potency, µM (series often up to 9.22 µM), for the others: top-dose activation, usual class: activators; 320,000 compounds, 2.4% hits; AID 485313, 2010; also: % of control where 0% means no effect; nearly all actives have a fitted effect of over 60% in size
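NPC1 promoter–luciferase Huh7 cells; 24 h compound; luminescence.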
Numbers without * were called inactive. Calls follow the shape of the dose curve; as a rule, active = well fitted curve in the direction sought with a large enough effect; inconclusive = small, poorly fitted or top-dose-only effect, or another doubt; inactive = no such curve, though single readings can be large; an effect the other way counts as inactive or inconclusive. Potency is read from the fitted curve at half-maximal effect.

For Nc1cccc2c1C(=O)N(CCOc1ccc(F)cc1)C2=O the results were ELG1 genotoxic 2.1µM*, Rab9 prom act 1.6µM*, FLuc modulator 2.7µM* and NPC1 prom act 1.8µM*.
Screening CC(C)c1ccc(-c2noc(SCC(=O)N3CCN(c4ccccc4F)CC3)n2)cc1 returned FLuc modulator 2.4µM*.
`Cc1ccccc1NC(=O)Nc1ccccc1C(=O)NCc1ccccc1` gave ELG1 genotoxic -1%, SMN2 splice enh 4%, KinaseGlo FLuc 0%, Rab9 prom act 0%, FLuc modulator -14% and NPC1 prom act 2%.
`Cc1ccccc1-n1c(Cn2c(=O)sc3ccccc32)nnc1SC(C)C` gave ELG1 genotoxic -2%, SMN2 splice enh -22%, KinaseGlo FLuc -3%, Rab9 prom act -2%, FLuc modulator -1% and NPC1 prom act -1%.
For COc1ccc(N(CC(=O)Nc2c(C)n(C)n(-c3ccccc3)c2=O)S(=O)(=O)c2ccc(F)cc2)cc1 the results were ELG1 genotoxic 0%, SMN2 splice enh 6%, KinaseGlo FLuc 2%, Rab9 prom act 1%, FLuc modulator 0% and NPC1 prom act 2%.
`O=C(CCC1CCCN(C(=O)c2ccsc2)C1)N1CCN(c2ccccn2)CC1` (stereo unspecified) gave ELG1 genotoxic -7%, Rab9 prom act -6%, FLuc modulator -1% and NPC1 prom act -4%.
COc1ccc(-c2nc3sc(CCNC(=O)c4cccc(C(F)(F)F)c4)c(C)n3n2)cc1 was read as FLuc modulator 6.7µM*.
Screening Cc1ccc(S(=O)(=O)N2CCN(c3ncnc4sccc34)CC2)cc1 returned ELG1 genotoxic -10%, Rab9 prom act -21%, FLuc modulator 3% and NPC1 prom act -24%.
For CCC(C)Nc1ncnc2c1cnn2-c1ccc(F)cc1 (stereo unspecified) the results were FLuc modulator 6.7µM*.
`Cc1nccc(-c2ccc3c(c2)OCO3)n1` gave ELG1 genotoxic 7%, SMN2 splice enh 7%, KinaseGlo FLuc -4%, Rab9 prom act 3%, FLuc modulator -1% and NPC1 prom act 0%.
`CCOc1ccccc1NC(=O)c1cccc(S(=O)(=O)N(Cc2ccccc2)c2ccccc2OC)c1` gave ELG1 genotoxic -2%, SMN2 splice enh -17%, KinaseGlo FLuc -1%, Rab9 prom act -3%, FLuc modulator 6% and NPC1 prom act -9%.
Screening O=C(Nc1ccc(Cl)cc1)Nc1cccc(C(=O)O)c1 returned ELG1 genotoxic -9%, KinaseGlo FLuc -3%, Rab9 prom act 0.25µM*, FLuc modulator 0.067µM* and NPC1 prom act 0.089µM*.
COC(=O)c1ccc(NC(=O)Cc2ccccc2)cc1 was read as ELG1 genotoxic inconclusive, SMN2 splice enh 9%, KinaseGlo FLuc 2%, Rab9 prom act 2.5µM*, FLuc modulator 15µM* and NPC1 prom act 4µM*.
`Cc1ccc(S(=O)(=O)Oc2ccc(/C=C(/NC(=O)c3ccccc3)C(=O)NC(C)C(=O)O)cc2)cc1` (stereo unspecified) gave ELG1 genotoxic 0%, Rab9 prom act -1%, FLuc modulator -10% and NPC1 prom act 0%.
COc1ccc(-n2nc(C(=O)NCC(=O)N3CCC(C)CC3)c3ccccc3c2=O)cc1 was read as ELG1 genotoxic 5%, Rab9 prom act inconclusive, FLuc modulator 2.1µM* and NPC1 prom act inconclusive.
Screening Cc1cc(N/N=C/c2ccc(N(C)C)cc2)c2ccccc2n1 returned ELG1 genotoxic 8%, Rab9 prom act -3%, FLuc modulator inconclusive and NPC1 prom act -3%.
For CC(=O)Nc1sc(N/N=C/c2ccc(O)cc2)nc1-c1ccc(C)cc1 the results were ELG1 genotoxic inconclusive, Rab9 prom act 10%, FLuc modulator 2.4µM* and NPC1 prom act 1%.
CC(C)(C)c1csc(NC(=O)c2ccc(Br)o2)n1 was read as ELG1 genotoxic -6%, Rab9 prom act inconclusive, FLuc modulator 27µM* and NPC1 prom act inconclusive.
For Cc1cc(OCC(=O)Nc2ccncc2)c(C)cc1Br the results were ELG1 genotoxic 0%, SMN2 splice enh 14%, KinaseGlo FLuc -8%, Rab9 prom act -3%, FLuc modulator inconclusive and NPC1 prom act 1%.
Cc1ccccc1NC(=O)/C(C#N)=C\c1cc(C)n(-c2ccc(C(=O)O)cc2)c1C was read as ELG1 genotoxic 0%, Rab9 prom act -1%, FLuc modulator -14% and NPC1 prom act -3%.
For Cc1ccc(C(=O)NC(=S)N2CCN(c3ccc([N+](=O)[O-])cc3)CC2)cc1 the results were ELG1 genotoxic -2%, SMN2 splice enh -18%, KinaseGlo FLuc 0%, Rab9 prom act -2%, FLuc modulator 4% and NPC1 prom act -1%.
COC(=O)c1ccc2nc(NC(=O)CCS(=O)(=O)c3ccccc3)sc2c1 was read as ELG1 genotoxic 17%, Rab9 prom act 7%, FLuc modulator -8% and NPC1 prom act 3%.
For CC(=O)Nc1sc(N/N=C\c2ccccc2)nc1-c1cccs1 the results were ELG1 genotoxic inconclusive, SMN2 splice enh -49%, KinaseGlo FLuc -7%, Rab9 prom act 6%, FLuc modulator 19µM* and NPC1 prom act 3%.
CC(=O)c1c(C)[nH]c(C(=O)NCCC2=CCCCC2)c1C was read as ELG1 genotoxic 9.2µM*, SMN2 splice enh inconclusive, KinaseGlo FLuc -1%, Rab9 prom act inconclusive, FLuc modulator 12µM* and NPC1 prom act 3.5µM*.
For O=C(O)c1ccc(N/N=C/c2ccc3nccnc3c2)cc1 the results were ELG1 genotoxic inconclusive, Rab9 prom act -38%, FLuc modulator 0.38µM* and NPC1 prom act -32%.
`Cc1ccc(S(=O)(=O)N2CCC(C(=O)NCc3ccncc3)CC2)cc1` gave ELG1 genotoxic 1%, SMN2 splice enh -11%, KinaseGlo FLuc -1%, Rab9 prom act -4%, FLuc modulator 3% and NPC1 prom act 1%.
CCOC(=O)C1=C(C)NC(=O)NC1c1cn(-c2ccccc2)nc1-c1ccc(OCC)cc1 (stereo unspecified) was read as SMN2 splice enh -28% and FLuc modulator -17%.
For O=C(NCCC1=CCCCC1)c1ccc([N+](=O)[O-])cc1 the results were ELG1 genotoxic inconclusive, SMN2 splice enh 2.8µM*, KinaseGlo FLuc -3%, Rab9 prom act 0.63µM*, FLuc modulator 5.4µM* and NPC1 prom act 1.1µM*.
Screening O=C(COC(=O)c1cc(Cl)ccc1O)c1ccc2c(c1)OCO2 returned ELG1 genotoxic 8%, Rab9 prom act 30%, FLuc modulator 1.9µM* and NPC1 prom act inconclusive.
